# About 79,000 compounds went through this panel and 15% of them were active in at least one assay; those are over-represented in the sample as a whole. Unmarked numbers belong to inactive results. Activity calls are given as the source filed them. No stated cut-off is given here; in the data, active means growth inhibition above about 70%; inactive means the rest.
# Key:
# [1] = NCI Yeast Anticancer Drug Screen. Data for the wt1 strain (AID 149);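 further: 0% = growth of vehicle-treated wt1 cultures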; details: S. cerevisiae wt1 strain (SPY 50644) growth inhibition, active compounds read high
# How it was run: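 Growth inhibition read against vehicle controls after compound exposure of the wt1 yeast strain.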
# [2] = NCI Yeast Anticancer Drug Screen. Data for the rad50EPP+ strain (AID 151);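 further: 0% = growth of vehicle-treated control cultures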; details: S. cerevisiae rad50 mutant strain, active compounds read high
# How it was run: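 Exposing the rad50EPP+ strain to each compound, growth was compared with vehicle-only cultures to give inhibition.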
# [3] = NCI Yeast Anticancer Drug Screen. Data for the mgt1 strain (AID 153); details: S. cerevisiae mgt1 mutant growth inhibition, active compounds read high
# How it was run: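 Genetically defined yeast (mgt1) treated with compound; inhibition of growth expressed against vehicle-treated controls.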
# [4] = NCI Yeast Anticancer Drug Screen. Data for the rad50 strain (AID 155);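 further: 0% = growth of vehicle-only cultures of the same strain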; details: S. cerevisiae rad50 strain growth inhibition, active compounds read high
# How it was run: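 Readout: growth inhibition relative to vehicle-treated cultures. Compound exposure was carried out in a genetically defined yeast strain deficient in DNA damage repair.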
# [5] = NCI Yeast Anticancer Drug Screen. Data for the mec2-1 strain (AID 157); details: S. cerevisiae mec2-1 strain, active compounds read high
# How it was run: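 Readout is yeast growth inhibition, normalised to vehicle-treated controls, in the mec2-1 strain exposed to compound.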
# [6] = NCI Yeast Anticancer Drug Screen. Data for the rad14 strain (AID 159);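 further: 0% = growth of vehicle-treated control cultures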; details: S. cerevisiae rad14 strain growth inhibition, active compounds read high
# How it was run: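 Growth inhibition vs vehicle controls; genetically altered yeast strain (DNA damage repair defect) treated with test compounds.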
# [7] = NCI Yeast Anticancer Drug Screen. Data for the sgs1 mgt1 strain (AID 161);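 further: 0% = growth of cultures given vehicle only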; details: S. cerevisiae sgs1 mgt1 strain, active compounds read high
# How it was run: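 This yeast growth screen uses a strain with defined DNA-repair lesions; compound-treated growth is compared with vehicle-treated growth.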
# [8] = NCI Yeast Anticancer Drug Screen. Data for the cln2 rad14 strain (AID 165);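 further: 0% = growth equal to vehicle treated cultures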; details: S. cerevisiae cln2 rad14 strain, active compounds read high
# How it was run: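 Relative to vehicle controls, growth inhibition of compound-treated cln2 rad14 yeast was recorded.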
# [9] = NCI Yeast Anticancer Drug Screen. Data for the bub3 strain (AID 167); details: S. cerevisiae bub3 mutant strain, active compounds read high
# How it was run: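 Readout: yeast growth inhibition, expressed relative to vehicle-only wells. The test organism is a mutant strain from a panel with lesions in DNA repair or checkpoint genes.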
# [10] = NCI Yeast Anticancer Drug Screen. Data for the wt2 strain (AID 169);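 further: 0% = growth of vehicle-treated yeast cultures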; details: S. cerevisiae wt2 strain growth inhibition, active compounds read high
# How it was run: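 Values express reduction in yeast growth under compound treatment, referenced to vehicle-treated cells.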
# [11] = NCI Yeast Anticancer Drug Screen. Data for the mlh1 strain (AID 171);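 further: 0% = growth of vehicle-treated control cultures of the same strain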; details: S. cerevisiae mlh1 strain growth inhibition, active compounds read high
# How it was run: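 Steps: expose the defined-mutant yeast strain to compound; expose a parallel culture to vehicle; measure growth; express compound effect as inhibition relative to the vehicle culture.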
# [12] = NCI Yeast Anticancer Drug Screen. Data for the sgs1 strain (AID 173);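 further: 0% = growth of vehicle-only control cultures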; details: S. cerevisiae sgs1 mutant, active compounds read high
# How it was run: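 Treat defined-mutant yeast with compound; measure growth; calculate inhibition relative to vehicle-treated cells.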
# [13] = NCI Yeast Anticancer Drug Screen. Data for the mlh1 rad18 strain (AID 175); details: S. cerevisiae mlh1 rad18 strain growth inhibition, active compounds read high
# How it was run: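 Test agents were incubated with a yeast strain of defined genotype (DNA damage repair defect). Inhibition of growth was derived by comparison with vehicle-exposed cultures.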
# [14] = NCI Yeast Anticancer Drug Screen. Data for the CLN2oe strain (AID 163);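 further: 0% = growth of vehicle-only control cultures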; details: S. cerevisiae CLN2oe strain, active compounds read high
# How it was run: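 Values reflect how much compound exposure reduced yeast growth, referenced to vehicle-exposed cells. Assay organism is a strain with a defined genetic change affecting cell-cycle control.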
# [15] = NCI Yeast Anticancer Drug Screen. Data for the rad18 strain (AID 177); details: S. cerevisiae rad18 mutant growth inhibition, active compounds read high
# How it was run: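 A genetically defined yeast mutant impaired in DNA damage repair was treated with test compounds, then its growth was measured against cultures receiving vehicle alone.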
# [16] = at 5.0 µM (retest, dose inferred, filed as 0.5)
# [17] = at 50.0 µM (retest, dose inferred, filed as 5.0)
structure (smiles),measurement,setting,value
O=C(O)C1CC(c2ccccc2)=NN1c1ccccc1 (stereo unspecified),growth inhibition,[1]; at 1.2 µM,-60%
same,growth inhibition,[1]; at 3.7 µM,-56%
same,growth inhibition,[1]; at 11.0 µM,-50%
same,growth inhibition,[1]; at 33.0 µM,-11%
same,growth inhibition,[1]; at 100.0 µM,93% (active)
same,growth inhibition,[2]; at 1.2 µM,-17%
same,growth inhibition,[2]; at 3.7 µM,-17%
same,growth inhibition,[2]; at 11.0 µM,-9%
same,growth inhibition,[2]; at 33.0 µM,-3%
same,growth inhibition,[2]; at 100.0 µM,51%
same,growth inhibition,[3]; at 1.2 µM,-48%
same,growth inhibition,[3]; at 3.7 µM,-56%
same,growth inhibition,[3]; at 11.0 µM,-41%
same,growth inhibition,[3]; at 33.0 µM,-1%
same,growth inhibition,[3]; at 100.0 µM,95% (active)
same,growth inhibition,[4]; at 1.2 µM,-10%
same,growth inhibition,[4]; at 3.7 µM,-11%
same,growth inhibition,[4]; [16],27%
same,growth inhibition,[4]; at 11.0 µM,-1%
same,growth inhibition,[4]; at 33.0 µM,33%
same,growth inhibition,[4]; [17],84% (active)
same,growth inhibition,[4]; at 50.0 µM,19.4%
same,growth inhibition,[4]; at 100.0 µM,95% (active)
same,growth inhibition,[5]; at 1.2 µM,-45%
same,growth inhibition,[5]; at 3.7 µM,-53%
same,growth inhibition,[5]; [16],27%
same,growth inhibition,[5]; at 11.0 µM,-42%
same,growth inhibition,[5]; at 33.0 µM,-43%
same,growth inhibition,[5]; [17],84% (active)
same,growth inhibition,[5]; at 50.0 µM,59.8%
same,growth inhibition,[5]; at 100.0 µM,92% (active)
same,growth inhibition,[6]; at 1.2 µM,-19%
same,growth inhibition,[6]; at 3.7 µM,-15%
same,growth inhibition,[6]; at 11.0 µM,-18%
same,growth inhibition,[6]; at 33.0 µM,28%
same,growth inhibition,[6]; at 100.0 µM,97% (active)
same,growth inhibition,[7]; [16],-12%
same,growth inhibition,[7]; [17],25%
same,growth inhibition,[7]; at 50.0 µM,58.6%
same,growth inhibition,[8]; [16],-15%
same,growth inhibition,[8]; [17],-61%
same,growth inhibition,[8]; at 50.0 µM,62.8%
same,growth inhibition,[9]; at 1.2 µM,-28%
same,growth inhibition,[9]; at 3.7 µM,-22%
same,growth inhibition,[9]; [16],-7%
same,growth inhibition,[9]; at 11.0 µM,-20%
same,growth inhibition,[9]; at 33.0 µM,-10%
same,growth inhibition,[9]; [17],78% (active)
same,growth inhibition,[9]; at 50.0 µM,46%
same,growth inhibition,[9]; at 100.0 µM,94% (active)
same,growth inhibition,[10]; at 1.2 µM,-38%
same,growth inhibition,[10]; at 3.7 µM,-46%
same,growth inhibition,[10]; at 11.0 µM,-36%
same,growth inhibition,[10]; at 33.0 µM,0%
same,growth inhibition,[10]; at 100.0 µM,98% (active)
same,growth inhibition,[11]; at 1.2 µM,-31%
same,growth inhibition,[11]; at 3.7 µM,-14%
same,growth inhibition,[11]; at 11.0 µM,-9%
same,growth inhibition,[11]; at 33.0 µM,8%
same,growth inhibition,[11]; at 100.0 µM,96% (active)
same,growth inhibition,[12]; at 1.2 µM,-29%
same,growth inhibition,[12]; at 3.7 µM,-34%
same,growth inhibition,[12]; at 11.0 µM,-16%
same,growth inhibition,[12]; at 33.0 µM,20%
same,growth inhibition,[12]; at 100.0 µM,96% (active)
same,growth inhibition,[13]; [16],52%
same,growth inhibition,[13]; [17],96% (active)
same,growth inhibition,[13]; at 50.0 µM,85.2% (active)
Clc1ccc2c(c1)N(CCCN1CCCC13CCCCC3)c1ccccc1S2,growth inhibition,[2]; at 1.2 µM,0%
same,growth inhibition,[2]; at 3.7 µM,3%
same,growth inhibition,[2]; at 11.0 µM,-2%
same,growth inhibition,[2]; at 33.0 µM,-3%
same,growth inhibition,[2]; at 100.0 µM,-7%
same,growth inhibition,[3]; at 1.2 µM,2%
same,growth inhibition,[3]; at 3.7 µM,-1%
same,growth inhibition,[3]; at 11.0 µM,3%
same,growth inhibition,[3]; at 33.0 µM,-2%
same,growth inhibition,[3]; at 100.0 µM,-2%
same,growth inhibition,[4]; at 1.2 µM,4%
same,growth inhibition,[4]; at 3.7 µM,10%
same,growth inhibition,[4]; [16],3%
same,growth inhibition,[4]; at 11.0 µM,4%
same,growth inhibition,[4]; at 33.0 µM,4%
same,growth inhibition,[4]; [17],61%
same,growth inhibition,[4]; at 50.0 µM,-2.15%
same,growth inhibition,[4]; at 100.0 µM,2%
same,growth inhibition,[5]; at 1.2 µM,-3%
same,growth inhibition,[5]; at 3.7 µM,3%
same,growth inhibition,[5]; [16],-3%
same,growth inhibition,[5]; at 11.0 µM,2%
same,growth inhibition,[5]; at 33.0 µM,0%
same,growth inhibition,[5]; [17],20%
same,growth inhibition,[5]; at 50.0 µM,39.8%
same,growth inhibition,[5]; at 100.0 µM,-8%
same,growth inhibition,[6]; at 1.2 µM,-2%
same,growth inhibition,[6]; at 3.7 µM,-7%
same,growth inhibition,[6]; at 11.0 µM,-2%
same,growth inhibition,[6]; at 33.0 µM,0%
same,growth inhibition,[6]; at 100.0 µM,4%
same,growth inhibition,[7]; [16],-11%
same,growth inhibition,[7]; [17],43%
same,growth inhibition,[7]; at 50.0 µM,-25.4%
same,growth inhibition,[14]; at 1.2 µM,2%
same,growth inhibition,[14]; at 3.7 µM,4%
same,growth inhibition,[14]; at 11.0 µM,4%
same,growth inhibition,[14]; at 33.0 µM,3%
same,growth inhibition,[14]; at 100.0 µM,2%
same,growth inhibition,[8]; [16],-21%
same,growth inhibition,[8]; [17],-5%
same,growth inhibition,[8]; at 50.0 µM,84% (active)
same,growth inhibition,[9]; at 1.2 µM,4%
same,growth inhibition,[9]; at 3.7 µM,-13%
same,growth inhibition,[9]; [16],-5%
same,growth inhibition,[9]; at 11.0 µM,1%
same,growth inhibition,[9]; at 33.0 µM,2%
same,growth inhibition,[9]; [17],15%
same,growth inhibition,[9]; at 50.0 µM,-0.55%
same,growth inhibition,[9]; at 100.0 µM,7%
same,growth inhibition,[10]; at 1.2 µM,1%
same,growth inhibition,[10]; at 3.7 µM,2%
same,growth inhibition,[10]; at 11.0 µM,0%
same,growth inhibition,[10]; at 33.0 µM,-2%
same,growth inhibition,[10]; at 100.0 µM,-2%
same,growth inhibition,[12]; at 1.2 µM,-2%
same,growth inhibition,[12]; at 3.7 µM,-3%
same,growth inhibition,[12]; at 11.0 µM,-6%
same,growth inhibition,[12]; at 33.0 µM,-7%
same,growth inhibition,[12]; at 100.0 µM,-6%
same,growth inhibition,[13]; [16],-6%
same,growth inhibition,[13]; [17],95% (active)
same,growth inhibition,[13]; at 50.0 µM,10.1%
same,growth inhibition,[15]; at 1.2 µM,-1%
same,growth inhibition,[15]; at 3.7 µM,-1%
same,growth inhibition,[15]; at 11.0 µM,-9%
same,growth inhibition,[15]; at 33.0 µM,-22%
same,growth inhibition,[15]; at 100.0 µM,-33%
